Assay outcomes deposited in PubChem by several laboratories.
Sampled rows, rich in hits. Any-hit rate of the full collection: about 1.8%.
697 NFkB inh: lowers PMA/ionomycin-induced NF-kB signal in 697 B cells | 697 B-cell NF-kB luciferase reporter, 16 h | inhibition, % at 4 µM | 330,000 compounds, 0.33% hits; in the data active means inhibition above about 35%
Gli-Sufu antag: blocks Gli-Sufu signaling in a luciferase reporter | inhibition, % at 5 µM | AID 588413 | 340,000 compounds, 0.74% hits | Sufu-KO-LIGHT fibroblasts, Gli luciferase reporter luminescence;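 active means inhibition above about 55%, limit read from the data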;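 further: 0% = DMSO-treated cells and 100% = wells with medium but no cells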
Beta cell apopt: beta cell apoptosis inhibition. AID 435005. INS-1E cytokine-induced death, ATP luminescence, 48 h; percent of positive-control rescue, neutral wells zero. 300,000 compounds, 0.8% hits. protection from apoptosis, % (test concentration not listed);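 active means Every replicate reaches about 75%, or at least half do and their mean reaches it too, limit read from the data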;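 further: 0% = cytokine-treated negative control wells and 100% = positive control rescue; higher means more ATP so stronger rescue from cytokine killing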
Jurkat NFkB inh: lowers PMA/ionomycin-induced NF-kB signal in Jurkat cells; PMA/ionomycin-induced NF-kB luciferase reporter, luminescence; inhibition, % at 4 µM; 330,000 compounds, 0.53% hits; AID 435003; in the data active means inhibition above about 50%
Jurkat NFkB conf: lowers PMA/ionomycin-induced NF-kB signal in Jurkat cells; shares compounds with Jurkat NFkB inh; 2,700 compounds, 27% hits; inhibition, % at 4 µM; Jurkat NF-kB luciferase, 16 h;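 active means inhibition reaching about 45% at 4 µM in either replicate, limit read from the data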;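 further: plate controls were PMA/ionomycin stimulated DMSO wells for no effect and unstimulated DMSO wells for full effect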
The depositor's hits bear a star; nt = not tested or not shown.

SMILES | 697 NFkB inh | Gli-Sufu antag | Beta cell apopt | Jurkat NFkB inh | Jurkat NFkB conf
Cc1ccc(N(Cc2cc3ccccc3[nH]c2=O)S(=O)(=O)c2ccccc2)cc1 | -17 | 8 | -2 | 85* | 16
CCC1=Nc2cc(C(=O)NCc3cccnc3)ccc2Sc2ccc(C)cc21 | -21 | -7 | 10 | 56* | 19
CC(=O)c1ccc(NC(=O)c2noc3c2CCCCC3)cc1 | -121 | -120 | -2 | -165 | -96
COc1cc(/C=N/NC(=O)c2cc(-c3ccccc3Cl)nc3ccccc23)cc(OC)c1O | -3 | 2 | 65 | 7 | nt
CCC(=O)c1ccc(OCC(=O)N(CC)CC(=O)Nc2ccccc2OC)cc1 | -9 | -2 | -2 | -4 | nt
COc1ccc(C)cc1NC(=O)CCS(=O)(=O)c1ccc2c(c1)CCN2C(C)=O | 19 | -4 | -7 | 0 | nt
O=C(NCc1ccco1)C1CC(c2cc(C(F)(F)F)cc(C(F)(F)F)c2)=NO1 (configuration not stated) | -28 | 9 | 10 | 62* | 20
COc1ccc2cc1Oc1ccc(cc1)CC1c3c(cc(OC)c4c3Oc3cc5c(cc3O4)CCNC5C2)CCN1C (configuration not stated) | 14 | 8 | nt | 27 | nt
Nc1nc(-c2ccccc2)c(-c2ccccc2)s1 | 17 | 0 | nt | 2 | nt
COC(=O)Nc1ccc(S(=O)(=O)N2CCCc3ccccc32)cc1 | -58 | -3 | 27 | 61* | 56*
Cc1cc(NC(=O)CSc2nc3ccccc3c(=O)n2C2CCCC2)no1 | 15 | 21 | 16 | 64* | 51*
O=C(NCc1cccnc1)Nc1ccc(Br)cc1 | 5 | -8 | -6 | -10 | nt
Cc1cc(NS(=O)(=O)c2ccc(NC(=O)/C=C/c3cccc(Cl)c3)cc2)no1 | -38 | -1 | 3 | 9 | nt
Cc1ccc2nc(C)c(CN3CCN(c4ccc([N+](=O)[O-])cc4Cl)CC3)n2c1 | -26 | nt | 104* | 51* | 46*
C=CCOC(=O)C1=C(C)NC(C)=C(C(=O)OCC=C)C1c1ccc(C)o1 | 7 | -1 | 6 | -22 | nt
Cc1cccc(C)c1OCCNC(=O)C(=O)NCc1ccco1 | -122 | 6 | 6 | 67* | 38
Cc1cccn2c(=O)c3cc(C(=O)NC4CCCC4)n(C)c3nc12 | -24 | -21 | -4 | 51* | 13
O=C(c1ccc(Cl)cc1)N1CCN(CCc2ccccn2)CC1 | 0 | 5 | -4 | -13 | nt
COc1cc2c(c(OC)c1OC)-c1ccc(OC)c(=O)cc1C(N)CC2 (configuration not stated) | nt | 46 | nt | nt | nt
Cc1cn2nc(N)c3ccccc3c2n1 | -5 | 3 | -1 | 0 | nt
Nc1c(C(=O)Nc2ccc3c(c2)OCCO3)nnn1Cc1ccc(Br)cc1 | -190 | -130 | 0 | -200 | -112
CCCCCCSc1cccc(-c2nc3ccc(C)cn3c2NC2CCCCC2)c1 | 1 | -2 | 1 | -2 | nt
Clc1ccc(OCc2nc(-c3ccncc3)no2)c(Br)c1 | -196 | -102 | 2 | -166 | -96
Cc1ccc(-n2ncc3c2CC(C)(C)CC3NC(=O)CCc2c(C)noc2C)cc1 (configuration not stated) | 27 | 11 | -4 | -11 | nt
COc1ccc2nc(C)cc(SCC(=O)N/N=C/c3ccccc3)c2c1 | 7 | 8 | -16 | 10 | nt
SMILES | 697 NFkB inh | Gli-Sufu antag | Beta cell apopt | Jurkat NFkB inh | Jurkat NFkB conf
CS(=O)(=O)Nc1ccc(S(=O)(=O)NCCc2ccccc2)cc1 | 15 | 1 | nt | 6 | nt
COc1ccc(-c2nnc(SCC(=O)/C(C#N)=C(\C)N)o2)cc1 | -189 | -60 | -3 | -162 | -98
CCOC(=O)c1sc(=NC(=O)c2cccc(C)c2)n(C)c1C | -114 | -28 | -2 | -186 | -109
Cc1ccc(O)c(NC(=O)c2cc(-c3cccs3)on2)c1 | -45 | 4 | 4 | 88* | 17
Cc1ccc(NS(=O)(=O)c2ccccc2)c(NS(=O)(=O)c2ccccc2)c1 | nt | 2 | nt | nt | nt
O=C(COc1ccc(C(=O)c2ccccc2)cc1)NCc1ccc(F)cc1 | -4 | -1 | 0 | 69* | 41
Cc1ccc2[nH]c(-c3cccc(F)c3)cc(=O)c2c1 | -68 | 24 | 11 | 52* | 45
COc1ccc(/C=N/NC(=O)c2cccnc2)cc1Cn1nc([N+](=O)[O-])c(Br)c1C | -41 | nt | 2 | 52* | 41
COC(=O)c1ccc(/C=C/c2nc3ccccc3c(=O)[nH]2)cc1 | -43 | -14 | 0 | -112 | nt
Fc1ccc2c(c1)c1n[nH]c(=S)nc1n2CCc1ccccc1 | -2 | nt | nt | -11 | nt
COC(=O)c1ccc(NC(=O)C(=O)NCC2CCCO2)cc1 (configuration not stated) | 2 | -27 | -6 | -25 | nt
CCC(=O)c1cc(F)c(N2CCN(S(=O)(=O)c3ccccc3)CC2)cc1C | -27 | -8 | 4 | 1 | nt
N/C(CSc1ccc(Cl)cc1)=N\S(=O)(=O)c1ccc(Cl)cc1 | 1 | 0 | -2 | -11 | nt
Cc1ccc2nc(-c3ccc(NC(=O)CSc4ccccc4)cc3)[nH]c2c1 | -118 | -17 | nt | -153 | -118
CCC(=O)O/N=C(\N)c1ccc(Oc2cc(C)c(Cl)c(C)c2)c([N+](=O)[O-])c1 | -12 | 5 | -1 | 53* | 4
O=C(CSc1ncnc2ccccc12)c1cccs1 | -70 | -87 | -10 | -157 | -62
COc1ccc(-c2nc3ccccc3s2)cc1NC(C)=O | -117 | -85 | 2 | -183 | -73
COc1ccc(C2=Nn3c(nnc3-c3ccccn3)SC2)cc1 | -27 | 22 | 1 | 6 | nt
O=C(COc1ccc2ccccc2c1Br)Nc1ccncc1 | 0 | -2 | -4 | 56* | 32
CCNc1ccc(C(=O)OCC(=O)NC(C)c2ccccc2)cc1[N+](=O)[O-] (configuration not stated) | -28 | 9 | -8 | -6 | nt
CCN1CCN(c2ccc(NC(=O)c3ccc4c(c3)OCCO4)cc2C)CC1 | -76 | -50 | nt | -165 | -40
Cn1cc(/C=N/n2cnc3scc(-c4ccc(Cl)cc4)c3c2=O)c2ccccc21 | 19 | 28 | 36 | 62* | 50*
Cc1cc(C)nc(S/C=C/C(=O)c2ccc(F)cc2)n1 | -155 | nt | 2 | 70* | -1
Cc1ccc(Cl)c(N/C=C/C(=O)c2ccccc2)c1 | -229 | -86 | nt | -181 | -80
CC(C)Oc1cccc(C(=O)C2CCCN(Cc3ccc4nonc4c3)C2)c1 (configuration not stated) | -2 | -8 | 1 | -1 | nt
COc1cc(C2=NOC(C(=O)NCc3ccc(F)cc3)C2)cc(OC)c1OC (configuration not stated) | 29 | 46 | 22 | 68* | 52*
CC(=Nc1ccc(C)cc1C)c1sc2ccccc2c1O | -173 | -153 | 1 | -203 | -40
CSc1nc(C)cc(Oc2ccc(OCC(N)=O)nn2)n1 | 17 | 8 | -16 | 4 | nt
CCOc1ccccc1NC(=O)c1cccc(NC(=O)c2ccco2)c1 | -35 | -1 | 17 | 57* | 31
CCCc1ccc(C(=O)/C=C/N(C)C)cc1 | -42 | -63 | 2 | -65 | nt
